Several values for one entry are separate records, joined by “and”; a condition that tells them apart may be missing. Identical values can stand only once. ± gives the standard deviation of the averaged measurements.
How the values were obtained:
Settings in all cases: concentration: 10 µM; 24 h
HCC1569 [1] = experiment: cell number relative to DMSO (% of DMSO); higher = more cells (less growth inhibition / toxicity)
Outline: (§1)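 Treatment: HCC1569 and TDF cells, 800 per well in 384-well plates with RPMI and 10% FBS, were given compounds at 10 µM for 24 h at 37 °C, in triplicate. Readout: after 3.7% formaldehyde fixation, cells were stained with a rabbit anti-H1.0 antibody, an AlexaFluor 647 secondary and DAPI. Reported values are H1.0 nuclear intensity or cell number as percent of the plate control, taken as the median of replicates, with positional smoothing for HCC1569.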

TDF [2] = experiment: as above
Outline: as §1

TDF [3] = experiment: H1.0 immunofluorescence intensity relative to DMSO (% of DMSO); higher = stronger H1.0 induction, active = 120 or more
Outline: as §1

HCC1569 [4] = experiment: H1.0 immunofluorescence intensity relative to DMSO (% of DMSO); higher = stronger H1.0 induction, active = 140 or more
Outline: as §1
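Throughout, for H1.0 immunofluorescence intensity relative to DMSO: TDF is a line of transformed human dermal fibroblasts of mesenchymal origin.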
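Throughout, for cell number relative to DMSO: TDF denotes transformed human dermal fibroblasts of mesenchymal origin.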

SMILES | cell number (HCC1569 [1]) | cell number (TDF [2]) | H1.0 immunofluorescence intensity (TDF [3]) | H1.0 immunofluorescence intensity (HCC1569 [4])
CN(C)CC(C)(C)CNc1nn2c(-c3ccccc3)nnc2cc1C1CCC1 | 101 | 103 | 99.9 (inactive) | 92.2 (inactive)
CN(C)[C@@H](CCOc1cccc2ccccc12)c1ccccc1.Cl | 90.3 | 92.4 | 104 (inactive) | 142 (active)
Cl.NC1C=CC=C(C(=O)O)C1 (stereo not drawn) [Gabaculine hydrochloride] | 103 | 108 | 102 (inactive) | 105 (inactive)
c1coc(CNc2ncnc3nc[nH]c23)c1 [Kinetin] | 103 | 112 | 95.4 (inactive) | 92.8 (inactive)
CC1=NC(=NNc2ccc(S(=O)(=O)[O-])cc2S(=O)(=O)[O-])C(COP(=O)([O-])[O-])=C(C=O)C1=O.[Na+].[Na+].[Na+].[Na+] | 102 | 103 | 90.1 (inactive) | 97.3 (inactive)
c1ccc(C2CN3CCSC3=N2)cc1 (stereo not drawn) [Levamisole] | 98.3 | 94.6 | 102 (inactive) | 92.1 (inactive)
COc1ccc(C(=O)NCc2ccc(OCCN(C)C)cc2)cc1OC [Itopride] | 101 | 104 | 92 (inactive) | 118 (inactive)
CCCCCCCCCCCCCCC(C(=O)O)=C(C)C(=O)O [Chaetomellic acid A] | 102 | 93.6 | 104 (inactive) | 100 (inactive)
O=C(O)c1cc(=O)c2ccccc2[nH]1 [Kynurenic acid] | 107 | 106 | 91.3 (inactive) | 94.5 (inactive)
NCC(O)c1ccc(O)c(O)c1.O=C(O)C(O)C(O)C(=O)O (stereo not drawn) [Norepinephrine-(+)-tartrate L (-)] | 100 | 99.2 | 91.4 (inactive) | 105 (inactive)
CCC=CCC=CCC=CCC=CCCCCC(=O)O.[Na] [6(Z), 9(Z), 12(Z), 15(Z)-Octadecatetraenoic acid] | 102 | 91.9 | 106 (inactive) | 102 (inactive)
COc1ccc(Nc2nc(N)nc(CN3CCCCC3)n2)cc1 | 102 | 90.5 | 96.9 (inactive) | 94.5 (inactive)
O=C(O)c1ccc(SC2=NS(=O)(=O)c3ccccc32)cc1 [4-((1,1-dioxidobenzo[d]isothiazol-3-yl)thio)benzoic acid] | 100 | 107 | 93.5 (inactive) | 98.7 (inactive)
COc1cccc(-c2cc(=O)c3ccccc3o2)c1N | 99.7 and 100 and 98.4 | 105 and 103 | 85.6 (inactive) and 92.6 (inactive) and 87.8 (inactive) | 106 (inactive) and 104 (inactive)
CC(CSC(=O)c1ccccc1)C(=O)N1CC(Sc2ccccc2)CC1C(=O)[O-].CC(CSC(=O)c1ccccc1)C(=O)N1CC(Sc2ccccc2)CC1C(=O)[O-].[Ca+2] (stereo not drawn) | 106 | 119 | 93.2 (inactive) | 95.4 (inactive)
N#Cc1cccc(-c2c[nH]c3ncnc(N4CCOCC4)c23)c1 [3-(4-morpholino-7H-pyrrolo[2,3-d]pyrimidin-5-yl)benzonitrile] | 107 | 110 | 86.3 (inactive) | 80.8 (inactive)
C=C1OC(CO)(n2cnc3c(N)ncnc32)C(O)C1O (stereo not drawn) [Decoyinine] | 107 | 105 | 91.6 (inactive) | 88.3 (inactive)
Cc1ccc(NC(=O)CCCCCC(=O)Nc2ccccc2N)cc1 [N~1~-(2-aminophenyl)-N~7~-(4-methylphenyl)heptanediamide] | 96.1 | 70.6 | 113 (inactive) | 214 (active)
CCOC(=O)c1c2c3c(cccc3[nH]c1=O)C(=O)c1ccccc1-2 | 99.7 | 108 | 94.2 (inactive) | 99.9 (inactive)
CC1CC=CC=CC=CC=CC(OC2OC(C)C(O)C(N)C2O)CC2OC(O)(CC(O)CC3OC3C=CC(=O)O1)CC(O)C2C(=O)O (stereo not drawn) [Pimaricin] | 106 | 94 | 94.9 (inactive) | 88.8 (inactive)
CCOc1ccc(C(Nc2ccccn2)c2ccc3ccc(C)nc3c2O)cc1C (stereo not drawn) | 87.7 | 84.1 | 94.8 (inactive) | 115 (inactive)
O=C(C1CCCCC1)N1CC(=O)N2CCc3ccccc3C2C1 (stereo not drawn) [Praziquantel] | 101 ± 4.6 | 103 ± 5.6 | 94.8 (inactive) | 106 (inactive)
